Only some compounds are listed: those with a hit (about 6.5% of all), similar ones and a draw of the others.
HCMV inh: human cytomegalovirus inhibition | HFF cells, HCMV-luciferase reporter, 72 h; active compounds read low | activity change, negative = inhibition, % at 57.5 µM | hit rate 4.5% among 410,000; in the data active = activity change below about -60%; inconclusive = no clear call, values can overlap the other calls; inactive = above about -39%
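Human foreskin fibroblasts infected with luciferase-reporter HCMV at MOI 1 PFU/cell, compounds at two doses. Luciferase measured 72 h post infection; normalized to buffer-only basal and Salinomycin (10uM) controls.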
MARV entry inh: Marburg virus entry inhibition; Potency, µM (titrated, usually from 37.8 µM), for inactives: at the highest dose activity change, negative = inhibition, usual class: inhibitors; Marburg virus pseudotyped entry inhibition, cell reporter; hit rate 1.8% among 300,000; calls by dose curve; tested in HEK293 cells; note: potency is the fitted concentration of half-maximal effect
FMDV antiviral: foot and mouth disease virus antiviral activity. hit rate 1.2% among 410,000. AID 1159524. FMDV antiviral cell-based qHTS. Potency, µM (highest dose often 57.9 µM), for inactives: top-dose activity change, negative = inhibition, hits mostly inhibitors; calls by dose curve; tested in HEK293T cells; note: read-out not given here; potency is the fitted concentration of half-maximal effect; nearly all actives have a fitted effect of over 45% in size
Vaccinia mCherry: inhibitors of vaccinia virus infection (mCherry reporter signal). Vaccinia virus mCherry reporter infection, fluorescence. Potency, µM (top dose mostly 36.5 µM), inactives show at the top dose activity change, negative = inhibition, usual class: inhibitors. hit rate 0.63% among 310,000. AID 720579; calls by dose curve; tested in A549 cells; note: potency is the fitted concentration of half-maximal effect; nearly all actives have a fitted effect of over 35% in size
VACV Venus inh: vaccinia inhibition (Venus reporter); Vaccinia virus Venus reporter expression, fluorescence; Potency, µM (series often up to 36.5 µM), for inactives: at the highest dose activity change, negative = inhibition, most hits filed as inhibitors; hit rate 0.46% among 330,000; AID 720580; calls by dose curve; tested in A549 cells; note: potency is the fitted concentration of half-maximal effect; nearly all actives have a fitted effect of over 30% in size
LASV entry inh: Lassa virus entry inhibition; Lassa virus pseudotype entry inhibition, cell reporter; Potency, µM (series often up to 37.9 µM), inactives show at the top dose activity change, negative = inhibition, hits mostly inhibitors; hit rate 1.2% among 300,000; AID 540256; calls by dose curve; tested in HEK293 cells; note: potency is the fitted concentration of half-maximal effect; nearly all actives have a fitted effect of over 50% in size
Numbers without * were called inactive; i = inactive; ? = inconclusive; nt = no result shown; + = active, no number; [ ] = dose if it differs, or a comment. % is set by controls: 0 for no effect and ±100 for the full control effect.

SMILES	HCMV inh	MARV entry inh	FMDV antiviral	Vaccinia mCherry	VACV Venus inh	LASV entry inh
CCC1CN(CCNC(=O)c2cn3cc(C)ccc3n2)Cc2cc(OC)ccc2O1 (stereo not given)	nt	nt	1.9%	-27.9%	-20.8%	nt
CCc1sc(C(=O)Nc2cc(Cl)ccc2N2CCCCC2)cc1C	-62.8*	4.9%	-6.9%	-0.7%	1.9%	7.6%
COc1ccc(/C=C2\SC(=S)N(CCC(=O)Nc3ccc(O)cc3)C2=O)cc1	-5.2	12.2%	61.3%	-15.3%	15.7%	?
Oc1ccc(CN2CCN(c3ccccc3)CC2)c2cccnc12	nt	?	-21.5%	-27.3%	-22.4%	?
CCOc1c(S(=O)(=O)NC2CC(C)(C)NC(C)(C)C2)ccc(Cl)c1Cl	-33.7	10µM*	-2.1%	-23.0%	-18.1%	-24.8%[46.1 µM]
CCCc1ccc(C2C3=C(CC(C)(C)CC3=O)NC3=C2C(=O)c2ccccc23)cc1 (stereo not given)	?	?	-8.3%	-25.6%	?	?
C[C@H]1CCC[C@H](O)CCCCCc2cc(O)cc(O)c2C(=O)O1	-98.0*	-1.0%	11.2µM*	-22.9%	?	nt
Cc1nnc(N2CCC(C(=O)N3CCCCC3)CC2)c2nn(-c3ccccc3)c(C)c12	-33.4	nt	2.8%	-18.0%	-10.6%	-6.0%[46.1 µM]
CC(=O)N1CCN(c2ccc(Nc3ncnc4c3oc3ccccc34)cc2)CC1	?	?	28.2µM*	-13.5%[1.46 µM]	?	?
CCn1c(Cc2ccccc2)n[nH]c1=S	-13.5	nt	-5.1%	nt	nt	nt
CCCCOCC1CN(CCCC)S(=O)(=O)c2c(Oc3ccc(C)cc3)cccc2O1 (stereo not given)	-2.9	nt	nt	nt	nt	?
Cc1cc(F)ccc1NC(=O)CCS(=O)(=O)c1cc2c(cc1C)NC(=O)CO2	-104.7*	nt	-6.8%	-2.8%	-2.5%	5.6%[46.1 µM]
CCN(CC)C(=O)CSc1nc2c(sc(=S)n2-c2ccccc2)c(=O)n1-c1ccc(OC)c(OC)c1	-68.4*	nt	-18.7%	nt	nt	nt
Cc1ccccc1C(=O)Nc1ccc2c(C#N)c3nc4ccccc4nc3n2c1	-65.0*	-17.2%	?	66.5%	271.1%	0.3%
Cc1cccc(Nc2nc(N)c([N+](=O)[O-])c(N3CCCC(C)C3)n2)c1 (stereo not given)	-77.3*	?	22.4µM*	12.6µM*	10µM*	?
CCCn1c(C(O)c2ccc(OC)cc2)nc2ccccc21 (stereo not given)	-12.7	10.7%[46.1 µM]	-17.5%	-23.7%	-24.0%	1.3%
O=C(NC1CCCCC1)C(=O)c1ccccc1F	40.0	nt	nt	nt	nt	nt
CCN(CC)S(=O)(=O)c1cccc(C(=O)Nc2ccc(C#N)cc2)c1	?	-22.6%	25.1µM*	nt	nt	?
COc1ccc2sc3c(=O)[nH]c4ccccc4c3c2c1	-82.9*	1.6%[46.1 µM]	-21.8%	nt	?	-1.2%
Cn1ccc2c(-c3ccc(F)nc3)cc3c(c21)C1CCC3C1 (stereo not given)	?	nt	-20.2%	49.2%	5.2%	nt
Cc1ccccc1/C=C/c1cccc[n+]1C	?	nt	-7.3%	nt	nt	nt
COc1ccc(-n2c(CNc3ccc(C)cc3)nnc2SCC(=O)Nc2nc(-c3ccccc3)cs2)cc1	-37.4	?	-22.1%	nt	nt	-9.6%
COc1cc(C/C=C\c2ccccc2)c(OC)cc1O	nt	nt	-4.6%	nt	nt	nt
Cc1nn(-c2nc3ccccc3s2)c(C)c1Oc1ccccc1O	nt	4.61µM*	-99.6%	?	-11.7%	?
COc1ccc(CCNC(c2ccc(F)cc2)c2nnc(-c3ccccc3Cl)o2)cc1OC (stereo not given)	-9.1	12.6µM*	?	-12.6%	-12.2%	-28.4%[46.1 µM]
SMILES	HCMV inh	MARV entry inh	FMDV antiviral	Vaccinia mCherry	VACV Venus inh	LASV entry inh
CC(C)=CCCC(C)=CCON=C1C[C@@H](O)[C@@H](O)[C@@H]2[C@H]3C(=O)N(C[C@@H]4CCCO4)C(=O)[C@@H]3CC[C@H]12	nt	21.6%[14.2 µM]	nt	nt	nt	nt
O=[N+]([O-])c1cc(-c2ccccc2)cc([N+](=O)[O-])c1O	-86.8*	-1.5%[46.1 µM]	?	-14.5%	-10.2%	4.1%[46.1 µM]
Oc1ccc([C@@H]2CNCCc3c2cc(O)c(O)c3Cl)cc1	nt	?	-19.1%	nt	nt	nt
CCN(CC)CCCNC(=O)c1cc2cc(Cl)ccc2nc1N	-25.8	nt	nt	nt	nt	nt
Cc1nnc(N2CCC(C(=O)NCCc3ccccc3Cl)CC2)c2nn(-c3ccccc3)c(C)c12	-91.2*	nt	-16.4%	28.2µM*	?	-12.8%[46.1 µM]
COc1ccc(NC(=O)c2cccc(S(=O)(=O)Nc3ccc(Br)cc3)c2)cn1	-90.4*	?	-15.3%	?	?	?
O=C(NNC(=O)c1cccc(O)c1)Nc1ccc([N+](=O)[O-])cc1	-96.5*	-3.3%[46.1 µM]	-10.2%	?	-10.3%	3.4%[46.1 µM]
COc1ccc(/C(C)=N/NC(=O)c2cc(-c3cccnc3)nc3ccccc23)cc1	-2.9	-26.3%	32.3%	-4.3%	-5.7%	0.1%
CC(=O)c1ccc(S(=O)(=O)N2CCN(C(=O)c3ccc(-n4nc(C)c(Cl)c4C)cc3)CC2)cc1	-90.1*	nt	?	nt	nt	nt
CC1(CCc2ccc(O)cc2)NC(=O)NC1=O (stereo not given)	26.8	-19.0%	-2.0%	i	-5.4%	11.3%
CC(C)(C)n1nnnc1C(c1ccc(C(F)(F)F)cc1)N(Cc1ccc(F)cc1)Cc1ccco1 (stereo not given)	66.6	?	?	nt	?	?
O=C(O)C1=CC(=C(c2ccc(O)c(C(=O)O)c2)c2ccc(O)c(C(=O)O)c2)C=CC1=O	nt	0.445µM*	2.1%	-28.2%	-20.2%	?
COc1ccc(S(=O)(=O)NCCc2sc3nc(-c4ccc(C)cc4)nn3c2C)cc1F	-73.8*	nt	-20.1%	?	?	-26.3%[46.1 µM]
Cc1ccc2nc(SCC(=O)c3c(C)[nH]c4ccccc34)[nH]c2c1	?	-20.0%	29.0%	-3.6%	-25.6%	18.4%
CN1CCN(C2Cc3cc(F)ccc3Sc3ccc(Cl)cc32)CC1 (stereo not given)	-8.7	nt	?	nt	nt	nt
CCN1C(=O)C(=Cc2cccc(OC)c2Oc2ccc([N+](=O)[O-])cc2[N+](=O)[O-])SC1=S	-6.0	?	12.6µM*	?	-25.0%	?
CCSc1ncc(Cl)c(C(=O)N2CCN(c3ccc(OC)cc3)CC2)n1	-12.5	-7.7%[46.1 µM]	-9.8%	-14.1%	-14.6%	1.1%[46.1 µM]
CCCc1cc(C(=O)Nc2cccnc2Cl)no1	-1.3	?	64.5%	-17.1%	?	11.4%
N#Cc1ccccc1S(=O)(=O)N1CCN(c2nc(-c3cccs3)nc3ccccc23)CC1	nt	nt	nt	-10.8%	-11.5%	nt
CC(C)(C)Nc1nc(NN)nc(NC(C)(C)C)n1	-84.6*	?	-22.4%	nt	-26.7%	?
O=C(CSCc1ccccc1)N/N=C/c1ccc(OCC(=O)N2CCCCC2)cc1	-67.6*	-7.9%	?	i	-13.7%	-9.7%
Cc1ccc(/C=C/C(=O)Nc2ccccc2C(N)=O)cc1	68.9	13µM*	-18.7%	-1.8%	-13.6%	?
CCOc1ccc(S(=O)(=O)N(C)c2ccc(OCC(=O)NCc3ccc(C(=O)OC)cc3)cc2)cc1	-15.4	2.2%[46.1 µM]	0.0%	-22.6%	4.4%	3.16µM*
O=C(CCN1C(=O)/C(=C\c2ccccc2)SC1=S)NNC(=O)c1ccccc1O	-20.1	-15.8%[46.1 µM]	1.5%	?	44.9%	-16.7%[46.1 µM]
CCN(CC)CCOC(=O)c1ccc(NC(=O)CCCN2C(=O)S/C(=C/c3ccc(OC)cc3)C2=S)cc1	nt	?	3.55µM*	1.4%	21.3%	?
[O-][n+]1onc2c3cc(-c4ccccc4)nnc3ccc21	-99.0*	-14.1%	16.9%	?	0.4%	-5.8%

Bioassay records deposited in PubChem by National Center for Advancing Translational Sciences (NCATS).
